Hits are enriched below; roughly 4.5% of the tested compounds scored in any of these assays.
PrP UTR inh = suppresses PrP 5' UTR mRNA reporter expression; cell-based PrP 5' UTR mRNA reporter, plate reader; inhibition, % (no concentration beside the values); actives 0.35% (n = 340,000); AID 488862; in the data active = inhibition above about 52%
FBA Mtb inh = Mtb fructose-bisphosphate aldolase inhibition; P9WQA3; purified M. tuberculosis FBA, fluorescence read-out; inhibition, % at 1 µM; actives 2.3% (n = 360,000); AID 588726; in the data active = inhibition above about 27%
Target sequence (P9WQA3 whole entry, looked up): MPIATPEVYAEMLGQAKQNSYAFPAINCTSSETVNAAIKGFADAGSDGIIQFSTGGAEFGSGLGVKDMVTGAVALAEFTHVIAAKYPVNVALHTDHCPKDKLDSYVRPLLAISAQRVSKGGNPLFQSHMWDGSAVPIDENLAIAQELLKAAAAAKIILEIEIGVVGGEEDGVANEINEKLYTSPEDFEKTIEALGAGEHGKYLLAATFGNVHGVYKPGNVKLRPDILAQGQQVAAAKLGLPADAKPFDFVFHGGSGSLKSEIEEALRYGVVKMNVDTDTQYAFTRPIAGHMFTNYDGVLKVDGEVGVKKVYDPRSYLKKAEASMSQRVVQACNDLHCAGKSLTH
GDH-TPI inh = inhibits GDH-TPI coupling enzymes, artifact for Mtb FBA screen; GDH-TPI coupled enzyme counterscreen, NADH absorbance; actives 1.2% (n = 360,000); inhibition, % at 4.8 µM; in the data active = inhibition above about 30%
BJeLR lethal = kills HRASV12-expressing BJeLR cells; inhibition, % (test concentration not listed); BJeLR (HRASV12) viability, CellTiter-Glo ATP luminescence, 48 h; actives 0.17% (n = 300,000); AID 1554; in the data active = inhibition above about 50%
PfHsp40 yeast = rescue of PfHsp40-mediated yeast toxicity; growth rescue, % at 12.5 µM; S. cerevisiae expressing PfHsp40, growth rescue, ATP luminescence; actives 0.68% (n = 340,000); in the data active = growth rescue above about 28%, passing the limit was not always enough;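 also: yeast W303a lacking pdr1 and pdr3 grown in galactose medium; growth measured after three days at 30 °C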
PrPC TRFRET = inhibitors of human cell surface prion protein PrPC; TR-FRET read-out; P04156; AID 720596; actives 0.43% (n = 370,000); inhibition, % at 13.8 µM; in the data active = inhibition above about 24%
Of the large screens only hits and unclear results are named; the others gave an inactive call.

CCC(c1ccc(O)cc1)C(CC)c1ccc(O)cc1 (stereo unspecified)	PfHsp40 yeast 85 (no result: BJeLR lethal)
Cn1c(CCNC(=O)C2CCCCC2)nc2cc([N+](=O)[O-])ccc21	none
Cc1ccc(/C=C2/N=C(c3ccccc3)NNC2=O)cc1	none (no result: PrP UTR inh, PfHsp40 yeast)
Cc1ccc2nc(C)c(C(=O)N/N=C/c3ccc(N4CCOCC4)cc3)cc2c1	GDH-TPI inh 41
CCOC(=O)/C(C#N)=C1\C=CN(C)C(C)=N1	GDH-TPI inh 41.7
Cn1c(-c2cc3ccccc3oc2=O)nc2ccccc21	none
Cc1cc(C)cc(Cn2c3ccc(NC(=O)NCc4ccc(F)cc4)cc3c(=O)n2C)c1	FBA Mtb inh 133 (no result: PrP UTR inh, BJeLR lethal, PfHsp40 yeast)
COc1cccc(N2CCN(c3ncnc4c3cnn4-c3ccc(C)cc3C)CC2)c1	PrPC TRFRET 34.0
CC1Cc2nc(SCC(=O)NCc3ccccc3)n(Cc3ccccc3)c(=O)c2S1 (stereo unspecified)	GDH-TPI inh 34
COc1ccccc1NC(=S)OCCN1CCCC12CCC(c1ccccc1)CC2 (stereo unspecified)	none (no result: PrP UTR inh, FBA Mtb inh, GDH-TPI inh, BJeLR lethal, PfHsp40 yeast)
COC(=O)[C@H](NC(=O)c1cc([C@@H](NC(=O)OC(C)(C)C)C(C)C)sc1N)C(C)C	none (no result: PrP UTR inh, FBA Mtb inh, GDH-TPI inh, BJeLR lethal, PfHsp40 yeast)
Cc1ccc(NC(=S)Nc2ccc3nc(-c4ccccn4)c(-c4ccccn4)nc3c2)cc1C	GDH-TPI inh 32 (no result: BJeLR lethal, PrPC TRFRET)
O=C(O)c1nn(-c2ccccc2C(F)(F)F)cc1O	none
CCc1ccc(/C=N\NC(=O)c2ccc(Br)o2)s1	GDH-TPI inh 47
CCCCCCCCN1CN2Cc3cc(F)ccc3C2CS1(=O)=O (stereo unspecified)	none (no result: PrP UTR inh, FBA Mtb inh, GDH-TPI inh, BJeLR lethal, PfHsp40 yeast)
COCCNC(=O)Cn1nc(C(F)(F)F)cc1C	none (no result: BJeLR lethal)
Cc1nc2ccccn2c(=O)c1NC(=O)c1cccc2ccccc12	GDH-TPI inh 31
Fc1ccc(Cn2ccc3ccc(-c4ccc5ccn(Cc6ccc(F)cc6)c5c4)cc32)cc1	none (no result: PrP UTR inh, FBA Mtb inh, GDH-TPI inh, BJeLR lethal, PfHsp40 yeast)
C=CCn1c(=O)c(C#N)cc2c(=O)n3ccccc3nc21	FBA Mtb inh active
O=C(CSc1nc2c(c(=O)[nH]1)CCCC2)N1CCOCC1	none (no result: PrP UTR inh, FBA Mtb inh, GDH-TPI inh, BJeLR lethal, PfHsp40 yeast)
CCOC(=O)C1(C)CCN1C(=O)c1cc(F)cc(F)c1 (stereo unspecified)	none (no result: PrP UTR inh, BJeLR lethal, PfHsp40 yeast)
O=C(Nc1ccccc1)C1CCCN1/C=C/C(=O)C(F)(F)F (stereo unspecified)	GDH-TPI inh 43.9
O=Cc1ccc(/C=C2\c3ccccc3C(=O)N2c2ccccc2)o1	none (no result: PrP UTR inh, FBA Mtb inh, GDH-TPI inh, BJeLR lethal, PfHsp40 yeast)
CSc1nc2ccc(NC(=O)c3ccc(F)c(F)c3)cc2s1	none
COc1ccc(/C=N/c2oc(-c3ccccc3)cc2C#N)cc1	none
COc1cccc2[nH]c3c(=O)[nH]cnc3c12	FBA Mtb inh 133
N=c1oc2ccccc2cc1C(=O)Nc1ccc(F)cc1	FBA Mtb inh 64 (no result: PrP UTR inh)
CCc1cc(=O)oc2cc(OCC(=O)NCC3CCC(C(=O)O)CC3)ccc12 (stereo unspecified)	FBA Mtb inh 28
CCOC(=O)c1[nH]c2ccccc2c1NC(=O)CN1CCCCC1	none
CCc1cc(=O)oc2c(C)c(OCC(=O)NCC3CCC(C(=O)O)CC3)ccc12 (stereo unspecified)	none
Cc1ccc(S(=O)(=O)N(C(=O)c2ccncc2)c2ccc(OC(=O)c3ccncc3)cc2)cc1	PfHsp40 yeast 372
CCOC(=O)c1sc(NC(=O)c2ccc(=O)[nH]c2)nc1C	GDH-TPI inh 31
CCOc1cc2oc(=O)c3c(c2cc1Cl)CCC3	none
O=C(/C=C/c1ccc2c(c1)OCO2)c1ccccn1	none
Cc1ccc(C(=O)N/C(=C\C=C\c2ccccc2)C(=O)NCc2ccco2)cc1	GDH-TPI inh 36
Cc1cc(C)c2nc(-c3ccccn3)cc(C(=O)Nc3ccc(S(=O)(=O)Nc4cc(C)on4)cc3)c2c1	none
O=C(Cc1ccccc1F)Nc1nc(-c2ccc(F)c(F)c2)cs1	PfHsp40 yeast 241.9
CN(C)S(=O)(=O)N1CCC(Oc2ccc(C(=O)N3C[C@@H]4CCC[C@H]3C4)cc2)CC1	none
COc1ccc(-c2nc(=S)c3c(n2CCN2CCOCC2)CC(C)(C)OC3)cc1	GDH-TPI inh 38
N/C(=N\N=C\c1ccc2c(c1)OCO2)c1nonc1N	GDH-TPI inh 32
CC(=O)n1cc(N(C(=O)CCl)c2ccc(C)cc2)c2ccccc21	BJeLR lethal 84
CC(NC(=O)CN1C(=O)NC2(CCCC2)C1=O)c1ccc(Cl)cc1Cl (stereo unspecified)	PfHsp40 yeast 61 (no result: BJeLR lethal)
CCCc1cc(=O)oc2cc(OCC(=O)N3CCC(C(N)=O)CC3)ccc12	none
O[C@H](COc1cccc(C(F)(F)F)c1)CN1CCC(C(O)(c2ccccc2)c2ccccc2)CC1	none (no result: PrP UTR inh, FBA Mtb inh, GDH-TPI inh, BJeLR lethal, PfHsp40 yeast)
COc1ccc(NS(=O)(=O)c2ccc3c(c2)Cc2ccccc2-3)cn1	PfHsp40 yeast 28.3
Cc1ccc(N2CCN(S(=O)(=O)c3c(C)nc4scc(C)n4c3=O)CC2)c(C)c1	GDH-TPI inh 30.8
CNC(=O)c1ccc(-c2cc3onc(-c4ccccc4)c3c(=O)n2C)cc1	none (no result: BJeLR lethal)
CCN(CC)CCn1cnc2c([nH]c3cccc(OC)c32)c1=O	FBA Mtb inh 103
CCNC(=S)Nc1ccc(C)c(S(=O)(=O)Nc2ccccc2OC)c1	PfHsp40 yeast 106
COc1ccccc1N1CCN(CC(=O)Nc2ccccc2C(=O)NC(C)c2ccccc2)CC1 (stereo unspecified)	none (no result: BJeLR lethal)
CC1COc2ccccc2N1S(=O)(=O)c1ccc(Cl)cc1 (stereo unspecified)	PfHsp40 yeast 32
CCS(=O)(=O)Nc1cccc(C2=NN(C(C)=O)C(c3cccs3)C2)c1 (stereo unspecified)	none
CCCN1C(=O)c2ccccc2NC1c1ccc(O)c(OCC)c1 (stereo unspecified)	FBA Mtb inh 45
COCCCN=Cc1c(O)[nH]c(=S)[nH]c1=O	GDH-TPI inh 33
O=S(=O)(c1cccc(-c2nnc(SCc3nc4ccccc4s3)o2)c1)N1CCOCC1	PfHsp40 yeast 46.1
O=C(NNc1ccccn1)C(c1ccccc1)c1ccccc1	none
COc1ccc2nc3ccccc3[n+]([O-])c2c1	none (no result: BJeLR lethal)
O=C1N(c2ccc(Cl)cc2)C(c2cccnc2)N2CCCN12 (stereo unspecified)	PfHsp40 yeast 287
O=C(CN1CCN(c2nc(-c3ccccc3)cs2)CC1)Nc1ccc(Cl)cc1	none (no result: PrP UTR inh, FBA Mtb inh, GDH-TPI inh, BJeLR lethal, PfHsp40 yeast)
Cc1ccc(N2CC(NC(=O)C(=O)c3c(C)[nH]c4ccccc34)CC2=O)cc1C (stereo unspecified)	none
CCOc1ccc(-n2c(SCC(=O)Nc3ccccc3-c3ccccc3)nnc2-c2ccncc2)cc1	none (no result: PrP UTR inh, FBA Mtb inh, GDH-TPI inh, BJeLR lethal, PfHsp40 yeast)
Oc1ccc(Cl)cc1CN1CCN(Cc2ccccc2)CC1	GDH-TPI inh 63
CN1N=C2c3ccccc3CCC2C1c1ccc(F)cc1 (stereo unspecified)	none (no result: PrP UTR inh, PfHsp40 yeast)
Cc1noc(C)c1COC(=O)c1cccc(N(C)C)c1	none
COc1ccc(-c2nc3ccc(C)cn3c2Cc2ccccc2)cc1OC	FBA Mtb inh 90 (no result: PrP UTR inh, GDH-TPI inh, BJeLR lethal, PfHsp40 yeast)
